This is a sample that favours compounds with a hit; in the whole collection about 2.8% have one here.
D3 antag – blocks the human D3 dopamine receptor; 360,000 compounds, 2.5% hits; max response, negative = inhibition, %; P35462; D3R cells, DiscoveRx beta-arrestin luminescence, antagonist mode; hits give low values; AID 652054; in the data active = max response below about -50%; inconclusive = no clear call, values can overlap the other calls
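Cells expressing the human receptor were seeded at 1500 cells/well, incubated overnight at 37 degrees C in 5% CO2, then exposed to library compounds with dopamine controls for 90 minutes at 37 degrees C before luminescent detection.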
a7 integrin act – integrin-mediated muscular dystrophy alleviation activation; alpha7betagal myoblasts, beta-gal FDG fluorescence, 48 h; Potency, µM (top dose mostly 38.3 µM), most hits filed as activators; 350,000 compounds, 0.064% hits; also: nearly all actives have a fitted effect of over 60% in size
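Alpha7betagal+/- myoblasts (passage 13) were plated 16-24 hr, then exposed to compounds (1:260 dilution of DMSO stock) for 48 hours at 37C. After MPER lysis, β-galactosidase reporter activity was read as FDG fluorescence (ex 480/em 540) after 30 minutes.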
MBNL1-CUG inh – inhibitors of human MBNL1 binding to CUG repeat RNA. TR-FRET MBNL1-His/biotin-(CUG)12 binding, 665/545 ratio. 280,000 compounds, 0.036% hits. Q9NR56. Potency, µM (highest dose often 57.5 µM), most hits filed as inhibitors; active = well fitted inhibition curve with a large enough effect in the signal ratio, with a control signal flat, not every such curve was filed as active; inconclusive = small, poorly fitted or top-dose-only effect, or effect the other way, or a change in a side signal; inactive = no such curve, though single readings can be large or run the other way; the % refers to the signal ratio
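TR-FRET readout: Ex 340 nm, 665/545 nm emission ratio, normalized to buffer-only (basal) and MBNL1-(CUG)12 controls. Complex of MBNL1-His with Biotin-(CUG)12, compounds 92 nM–58 uM, incubated 60 min at room temperature.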
D3 ag – D3 dopamine receptor (human) agonism | AID 652048 | D3R DiscoveRx beta-arrestin cells, luminescence, 90 min | 410,000 compounds, 0.58% hits | P35462 | max activation, %; in the data active = max activation above about 30%
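Agonist mode: compounds and dopamine controls were applied to plated cells for 90 min at 37 degrees C after an overnight attachment at 1500 cells/well. Luminescent read-out followed 30 - 60 minutes at room temperature with DiscoveRx detection reagent.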
CBFb-RUNX1 inh – inhibitors of human CBF-beta and RUNX1 interaction. AlphaScreen CBFb-His/RUNX1-biotin binding, biochemical. 230,000 tested, under 10 active. AID 1477. Potency, µM (highest dose often 59.8 µM), hits mostly inhibitors. Q01196+Q13951
Target sequence (Q01196 whole entry, looked up): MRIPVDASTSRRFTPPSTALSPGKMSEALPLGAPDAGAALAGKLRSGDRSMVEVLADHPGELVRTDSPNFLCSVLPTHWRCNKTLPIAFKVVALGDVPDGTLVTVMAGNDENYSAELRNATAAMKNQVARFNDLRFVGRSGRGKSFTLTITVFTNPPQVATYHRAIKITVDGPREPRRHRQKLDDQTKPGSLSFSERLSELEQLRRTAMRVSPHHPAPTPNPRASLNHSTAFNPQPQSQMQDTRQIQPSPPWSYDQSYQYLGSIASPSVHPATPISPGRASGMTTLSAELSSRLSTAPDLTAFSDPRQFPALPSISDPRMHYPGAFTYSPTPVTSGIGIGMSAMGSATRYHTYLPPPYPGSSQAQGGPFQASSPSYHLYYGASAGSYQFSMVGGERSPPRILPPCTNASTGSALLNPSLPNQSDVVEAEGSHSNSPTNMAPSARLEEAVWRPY
Target sequence (Q13951 whole entry, looked up): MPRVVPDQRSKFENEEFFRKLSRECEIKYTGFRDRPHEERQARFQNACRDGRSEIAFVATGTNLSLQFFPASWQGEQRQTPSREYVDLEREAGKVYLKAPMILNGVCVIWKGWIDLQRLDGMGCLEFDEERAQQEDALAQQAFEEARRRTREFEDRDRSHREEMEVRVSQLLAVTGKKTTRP
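Proteins preincubated together for 20 min at RT before compound addition; 15 min later, nickel and streptavidin beads were added and left 90 min prior to AlphaScreen measurement.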
PTHR1 ag – PTHR1 (human) receptor agonism | Q03431 | HEK293 GP2 PTHR1 cells, GloSensor cAMP luminescence, 1 h | Potency, µM (highest dose often 115 µM), usual class: activators | 410,000 compounds, 0.075% hits | AID 743266; also: nearly all actives have a fitted effect of over 55% in size
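HEK-293-derived GP2 cells expressing PTHR1 and a GloSensor cAMP reporter, 3,000/well, plated overnight, given luciferin plus IBMX (each 0.5 mM as added) for 1 h at 37 °C, then compound for 1 h at 37 °C. Luminescence was read after 15 min at room temperature.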
A number is an active result; - = inactive; ? = inconclusive; . = not tested or not shown; [ ] = remark or other dose. Unless noted, calls follow the shape of the dose curve; as a rule, active = well fitted curve in the direction sought with a large enough effect; inconclusive = small, poorly fitted or top-dose-only effect, or another doubt; inactive = no such curve, though single readings can be large; an effect the other way counts as inactive or inconclusive.

SMILES | D3 antag | a7 integrin act | MBNL1-CUG inh | D3 ag | CBFb-RUNX1 inh | PTHR1 ag
O=C1O[C@@H]([C@H](O)CO)C(O)=C1O | - | . | . | - | . | -
COc1ccc(N2CCN(C(=O)CSc3nc4nc(C)cc(C)n4n3)CC2)cc1 | - | ? | . | - | . | -
COc1ccccc1/C=C/C(=O)c1cc(Br)ccc1OC(=O)c1ccco1 | -56 | - | . | - | . | -
O=C(CCc1n[nH]c(=O)[nH]c1=O)Nc1cccc([N+](=O)[O-])c1 | - | - | ? | - | - | -
Cc1ccc(NC(=O)C2=C(c3ccccc3)S(=O)(=O)CCS2(=O)=O)cc1 | -71 | - | - | - | - | -
O=C(NNC(=S)Nc1ccccc1)NNC(=S)Nc1ccccc1 | -69.6 | - | - | - | - | -
Cc1ccc(NC(=O)/C(C#N)=C/c2ccc(-c3ccc(Cl)c(C(=O)O)c3)o2)cc1C | . | . | . | - | . | -
CC(=O)c1ccc(OCCCC(=O)OCC(=O)Nc2ccc3[nH]c(=O)[nH]c3c2)cc1 | - | - | . | - | . | -
COc1ccc(NCc2nc3ccccc3n2CCOc2ccc(C)cc2)cc1 | -52 | - | - | - | ? | -
N#Cc1ccc(C(=O)NC(=S)NC2CCCCC2)cc1 | -55 | - | . | - | . | -
CCSc1ccc([C@@H]2[C@H]3C(=O)N(CC)C(=O)[C@H]3[C@]3(C(=O)OC)CCCCN23)cc1OC | - | - | . | 63 | . | -
CC(Sc1nnc(C2CC2)n1-c1ccccc1)C(=O)N1CCCC1 (stereo not drawn) | - | - | . | - | . | -
COc1ccc(CCNC(=O)CCCn2c(=S)[nH]c3ccsc3c2=O)cc1OC | - | - | . | - | . | -
O=C(Cn1cnc2c(NC(=O)OCc3ccccc3)ncnc21)NCCN1CCOCC1 | - | - | . | - | . | -
COc1cccc(/C=N/Nc2ncnc(Cl)c2N)c1O | - | - | . | - | . | -
CCCNC(=O)C1(C)CCCN(Cc2csc3ccccc23)C1 (stereo not drawn) | -53 | . | . | - | . | -
COc1ccc(OCCCN2CCCCCC2)cc1 | -64.4 | - | - | - | - | -
COCCN(CC(=O)Nc1cccc(C)c1C)C(=O)Cn1c(=O)cnc2ccccc21 | - | - | . | - | . | -
Cc1nnc(NC(=O)c2nc(S(=O)(=O)Cc3ccccc3)ncc2Cl)s1 | - | - | - | - | . | -
Cc1ccccc1S(=O)(=O)N1C[C@H]2[C@H]3C(=O)N(c4ccccc4)C(=O)[C@H]3CC(=O)[C@H]2[C@@H]1c1ccc(Cl)cc1 | ? | . | . | - | . | -
O=C(O)c1ccc(Nc2nc3ccc(Cl)cc3[nH]2)cc1 | -54 | - | - | - | . | ?
O=c1cc(CO)oc(CN2CCN(c3cccc(C(F)(F)F)c3)CC2)c1O | -64 | - | - | - | - | -
O=C1Nc2ccc(F)cc2C12Nc1ccccc1-c1nnc(SCc3ccccc3F)nc1O2 (stereo not drawn) | -51 | - | ? | - | - | -
Cc1ccc(C2=C(CC(=O)O)C(=O)CC2)cc1 | - | 4.5µM | . | - | - | -
CCc1nnc(NS(=O)(=O)c2ccc(NC(=S)NC(=O)c3ccc(Br)cc3)cc2)s1 | -65 | - | . | - | - | -
SMILES | D3 antag | a7 integrin act | MBNL1-CUG inh | D3 ag | CBFb-RUNX1 inh | PTHR1 ag
COc1ccccc1C(=O)N1CCC(N2CCN(c3ccccc3)CC2)CC1 | - | - | - | 53.3 | - | -
O=C(Cn1c(=O)c2cccn2c2ccc(F)cc21)NCc1cccc(Cl)c1 | . | . | . | - | . | -
CN(C)CCCCOc1cccc(Br)c1 | - | - | - | - | - | -
COc1ccccc1N1CCN(C(=O)COc2cccc3ccccc23)CC1 | - | - | - | - | . | -
O=C[C@H](O)[C@@H](O)[C@H](O[C@H]1O[C@H](CO)[C@@H](O[C@H]2O[C@H](CO)[C@@H](O)[C@H](O)[C@H]2O)[C@H](O)[C@H]1O)[C@H](O)CO | . | . | . | - | . | .
CCCN(CC)C(CC)C(=O)Nc1c(C)cccc1C (stereo not drawn) | . | . | . | - | . | .
O=C(O)C(CCc1ccccc1)(Cc1ccccc1)C(=O)O | - | - | . | - | . | -
COc1cc(OC)cc(-c2sc3ccc(OC)cc3c2C#CC(C)(C)O)c1 | - | - | . | 35.8 | . | -
CCCCCCSc1ccc(-c2nc3cnccn3c2NCCCC)cc1 | - | - | . | 63 | . | -
Cc1ccc(N(C)C(=O)CN(C)S(=O)(=O)c2ccc3c(c2)n(C)c(=O)c(=O)n3C)cc1 | - | - | - | - | . | -
O=C(/C=C/c1cccs1)N1CCC2(CC1)Oc1ccc(Cl)cc1C(=O)C21CC(c2ccccc2)=NO1 (stereo not drawn) | - | - | - | - | - | -
CCCOc1ccccc1-n1sc2c(c1=S)-c1cc(OC)cc3c1N(C(=O)C3=O)C2(C)C | -57 | - | - | - | - | -
FC(F)(F)C(F)(F)c1nc2nc(Cl)c(Cl)nc2[nH]1 | - | - | . | - | . | -
CCS(=O)(=O)N1CCN(c2ccccc2F)CC1 | - | - | - | - | - | -
CC1=NN(c2ccccc2)C(=O)C1N=Nc1ccc(N)cc1 (stereo not drawn) | -60 | - | ? | - | ? | -
O=C(Cc1csc(N2CCOCC2)n1)N/N=C/c1ccc(O)c(O)c1O | -57 | - | - | - | . | -
COc1ccc(CCNC(=S)NC2CCN(Cc3ccccc3)CC2)cc1 | -83 | ? | - | - | - | -
COc1ccc(/C=C2/C(=O)OCc3cc(OC)c(OC)cc32)cc1 | - | - | - | - | - | -
COC(=O)c1c(C(=O)OC)c(-c2ccc(Br)cc2)n2c1CS(=O)C2 (stereo not drawn) | - | - | - | - | . | -
C=CCc1ccc(OCC(O)CN2CCN(c3ccccc3)CC2)c(OC)c1 (stereo not drawn) | ? | - | - | 38 | . | -
CC(=O)c1cccc(NC(=O)CN2CCN(Cc3ccccc3)CC2)c1 | - | - | - | - | . | -

Source: PubChem (National Center for Advancing Translational Sciences (NCATS))
